# Experimental data from ChEMBL document CHEMBL4513216, “Probing the Open Global Health Chemical Diversity Library for Multistage-Active Starting Points for Next-Generation Antimalarials” (ACS Infect Dis, 2020).
# Hit rate of the full screen: of about 69,000 compounds, about 8,600 (12%) showed an effect of 50% or more. Shown is part of a subset that was picked to be rich in strong results.
# System: Plasmodium berghei
# Assay: Screen against P. berghei liver stage (PbLuc), transformed with Luciferase, at 10uM
# Assay type: functional, HepG2
# Details: tested at 10 uM
row,Structure (SMILES),INHIBITION [%]
1,Cc1nc(C)n(C2CCCN(C(=O)COc3cccc(C#N)c3)C2)n1 (configuration not stated),22.3
2,O=C(C1CCOCC1)N1C[C@H]2CC(OCc3ccccc3)C[C@H]2C1 (some centres not stated),-25.3
3,COc1cccc(OC)c1C(C(=O)O)N(C)Cc1c(C)n[nH]c1C (configuration not stated),53.3
4,CC(=O)N[C@@H]1CN(C(=O)c2cccc(C(F)(F)F)c2)C[C@H]1O,-4.1
5,CCc1ccc(CN(C/C=C/c2ccccc2)CCOC)nc1,52.9
6,Cn1cc(N2CC3(COCCN(Cc4nccs4)C3)OCC2=O)cn1 (configuration not stated),56.7
7,Cc1cccc2c1cnn2CCCNC(=O)C(C)C,0.139
8,CCc1nnc(Nc2cc(C)nc(C3CCN(c4ncccn4)C3)n2)s1 (configuration not stated),-11.4
9,CC(C)C1CCCN1CC(=O)NCc1ccc(OCC(N)=O)cc1 (configuration not stated),12.8
10,CS(=O)(=O)c1nccn1Cc1ccc(C(N)=O)cc1,19.2
11,CN(CCCOc1ccccc1Cl)C(=O)CN1CCNC1=O,17
12,COc1ccc(C)cc1C(=O)N1CCCC(n2cncn2)C1 (configuration not stated),-16
13,Cc1ccc(Cl)cc1N1CCN(CC(=O)NC(C)c2ccco2)CC1 (configuration not stated),26.8
14,CC1(C2CCN(CCCC(=O)O)CC2)CN(Cc2ccccc2)C(=O)O1 (configuration not stated),7.52
15,CC(=O)N1CCC(c2cccc(NC3CCOCC3)n2)CC1,11.8
16,CC(C)CN1CCCn2nc(CNC(=O)CN3CCOC3=O)cc2C1,7.92
17,O=C(NCc1cnc2n1CCN(Cc1nccs1)CC2)C1CCC1,30.3
18,Clc1ccc(CN2CCC3(CC2)CC(c2cccnc2)=NO3)cc1,46.6
19,CN1CCN(Cc2cscn2)CC(C(=O)N(C)C)C1 (configuration not stated),43.8
20,CNc1cc(C(=O)N2CCOC(C(=O)NC3CCCC3)C2)ccn1 (configuration not stated),-23.4
21,CCC1(CO)CCCN(c2ncccc2C#N)C1 (configuration not stated),5.14
22,O=C(NCCN1CCOCC1)c1ccnn1-c1ccc2ccccn12,94
23,OC1(CN2CCCCC2)CCN(c2ccc(C(F)(F)F)cn2)C1 (configuration not stated),59.4

row,Structure (SMILES),INHIBITION [%]
1,Cn1cc(CN(CC2(O)CNCCOC2)C2CCCCC2)cn1 (configuration not stated),38.5
2,C[C@H]1CN(c2ccccn2)C[C@@]12CCN(Cc1cccnc1)C2=O,48.4
3,O=C(O)c1ccn(-c2ccccc2NS(=O)(=O)c2cccc(F)c2)n1,30.3
4,O=C(Cc1ccsc1)N1C[C@@H]2C[C@@H](c3nnc(C4CC4)o3)O[C@@H]2C1,61.8
5,O=C(NCC1CC1)C1CCC2(CCN(C(=O)c3ccco3)CC2)O1 (configuration not stated),-25.8
6,c1csc(CNCC2COCc3c(-c4ccoc4)nnn3C2)n1 (configuration not stated),13.1
7,CNC(=O)Cc1n[nH]c(-c2cncc(Br)c2)n1,-6.61
8,COc1ccc(Cl)cc1S(=O)(=O)N(C)CC(N)=O,23.5
9,COc1cccc(C2CN(CCc3ccncc3)CCO2)c1 (configuration not stated),10.5
10,CC(C)c1ncc2c(n1)CN(Cc1nc(-c3cccs3)no1)CC2,65.1
11,Cn1ncc2c1NC(=O)CC2c1ccc(Cl)cc1Cl (configuration not stated),34
12,COCC1CN(CC2CC2)Cc2nn(CC3CC3)cc21 (configuration not stated),56.7
13,Cc1cccc(-c2nnn3c2COC(CNCc2nccs2)C3)c1 (configuration not stated),-10.2
14,CCc1nnc2n1CCN(C(=O)c1ccc3c(c1)[nH]c(=O)n3C)C2,8.38
15,c1ccc(CN2CCC3(COCc4cnc(NCC5CC5)nc43)C2)cc1 (configuration not stated),43.9
16,Cc1nc(CN2CCCN(CCCc3ccccc3)CC2)no1,-34.8
17,CCc1nc(CN2CCCN(c3ncnc4ccccc34)CC2)no1,86.8
18,Cc1cc(NCCc2nnc(N)s2)nc(-c2cccnc2)n1,16.7
19,Cn1cc(CN2CCC3(CC(=O)N(c4ccc5c(c4)OCO5)C3)C2)cn1 (configuration not stated),27.3
20,COCCNC(=O)NC1(c2nc(C)no2)CCCCC1,19.2
21,O=C(O)[C@H]1C[C@@H](C(=O)NCc2ccncc2)CN(Cc2ccccc2)C1,17.2
22,Cc1ccc(-c2noc(C3CCN3C(=O)c3ccn(C)n3)n2)s1 (configuration not stated),23.95
23,O=C(N1CCOCC1)[C@@]12CCO[C@@H]1CCN(Cc1cccc(F)c1)C2,95.1

row,Structure (SMILES),INHIBITION [%]
1,CCS(=O)(=O)c1ccc(N2CCC(NC(=O)CC3CCCC3)CC2)cc1,60.1
2,Cc1nnc2n1CCN(C(=O)C1CCN(Cc3ccccc3)CC1)C2,35.7
3,COc1ccc(Oc2ncccc2NC(=O)N2CCOCC2C)cc1 (configuration not stated),28.7
4,CN(C)CC(=O)N1CCOC2(CCCN(c3ncccc3F)C2)C1 (configuration not stated),21.8
5,Cc1c(Cl)cccc1NCc1nc2n(n1)CCCCC2,26.7
6,Cn1cccc1C(=O)NC[C@H]1C[C@@H]2CN(C(=O)c3ccco3)C[C@@H]2O1,7.7
7,N#CCCN(C(=O)CN1CCCC1c1cccs1)c1ccccc1F (configuration not stated),13.833
8,Cc1ccc(C2CCCN2CC(=O)N(CCC#N)c2ccccc2)cc1 (configuration not stated),62.8
9,CCn1cc(CN(C)S(=O)(=O)c2ccccc2)cn1,35.8
10,Cn1ccc(NC(=O)CN2C[C@@H]3CC[C@H]2CN(Cc2ccccn2)C3)n1,45.8
11,O=C(Cn1nc(Br)nc1Br)N1CCCC1,27.4
12,Cc1noc(C)c1CN1CC2(CCCCN2C)CC1=O (configuration not stated),39.3
13,O=C(NCc1cccnc1)NC1CCC2(CCC(=O)N2CC2CC2)CC1 (configuration not stated),40.3
14,Cc1ccc(CN2CCOC3(CCN(C(=O)C4CCOC4)CC3)C2)cc1 (configuration not stated),39.3
15,CC1CCN(c2ncc(-c3ccccc3F)c(-c3nccn3C)n2)CC1,72.05
16,O=C1N[C@H]2OCCC[C@H]2[C@H](c2ccc(C(=O)O)cc2)N1,-1.25
17,O=C(O)[C@@H]1CCCN1c1nccc(Nc2ccccc2)n1,0.618
18,CC(C)S(=O)(=O)CC(=O)N(Cc1ccsc1)c1ccccc1,54.4
19,COc1cccc(OCC(=O)N(C)c2cccnc2N(C)C)c1,33.1
20,CCOC1CCN(C(=O)CN(C)c2cnccn2)CC1,26.083
21,COCCNC(=O)Cn1nc(C(C)C)c2cnn(C(C)(C)C)c2c1=O,-7.35
22,Cc1nc(CN2CCCC(c3nccs3)C2)cs1 (configuration not stated),24.05
23,Cc1cc(N2CCC(N(C)C(=O)c3sccc3C)CC2)nc(C)n1,68.6

row,Structure (SMILES),INHIBITION [%]
1,COCc1noc(-c2ccc(N3CCC[C@H]3CO)nc2)n1,75.7
2,Cc1occc1C(=O)N1CCOCC2(CCN(C3CCOCC3)C2)C1 (configuration not stated),43.9
3,CN1C[C@H](COCC2CC2)[C@H]2CCN(Cc3ccco3)CC[C@H]2C1=O,33.4
4,CC(=O)N1CC[C@@H]2O[C@H](C(=O)Nc3nc(C)cs3)C[C@@H]21,-24.1
5,COCCC(=O)N1Cc2ccccc2OC2(CCOCC2)C1,26.05
6,Cc1cc(C2CCCN(CC(=O)N3CCCc4ccccc43)C2)n[nH]1 (configuration not stated),19.9
7,C[C@@H](N)C(=O)N1CCC(c2[nH]ncc2-c2ccccc2)CC1,36.15
8,COc1cc(OC)cc(N2CCC(NC(=O)c3cccn3C)CC2)c1,62.5
9,CC(C)c1cc(C(=O)N2CCCC3(CCNC3)C2)no1 (configuration not stated),40.2
10,COCCCN1CC2(CCN(Cc3cc(C(C)C)no3)CC2)CC1=O,41.2
11,COc1cccc(CN2CCC(c3cc(O)nc(C)n3)C2)c1 (configuration not stated),47.8
12,CCc1cc(CN(C)C(=O)c2cnn[nH]2)on1,-47.9
13,O=S(=O)(c1c(F)cccc1F)N1CCCC1c1nnc2n1CCCCC2 (configuration not stated),-21.2
14,CN(C)C(=O)CN1CCC2(COCc3cnc(-c4ccccc4)nc32)C1 (configuration not stated),91
15,Fc1cnc(N2CCC3(COCc4cnc(NCC5CC5)nc43)C2)nc1 (configuration not stated),-53.2
16,O=C(CCc1nc2cc(Br)cnc2[nH]1)NCCN1CCOCC1,-7.28
17,Cc1cc(C(=O)NCCC(C)C)ccc1NS(C)(=O)=O,65.6
18,CC(NC(=O)CSCC#N)c1ccc(Cl)cc1 (configuration not stated),34.7
19,COCC1CN(CC2CC2)Cc2nn(C)cc21 (configuration not stated),55.7
20,CC(=O)NCC(=O)N1CCn2cc(CN3CCCCC3)nc2C1,68.8
21,c1ccc(O[C@H]2CC[C@H]3[C@H]2OCCN3Cc2nccs2)nc1,6.8
22,CCC(=O)N1CC[C@@H]2[C@H](CC1)N(Cc1cccc(C)n1)CCS2(=O)=O,2.4
23,Cc1noc2ncc(C(=O)N3CCCC(n4cccn4)C3)cc12 (configuration not stated),27.8

row,Structure (SMILES),INHIBITION [%]
1,COc1c(C2CCCN2C(=O)c2cccc(C)n2)c(C)nn1C (configuration not stated),1.78
2,C[C@H]1CN(Cc2cccc(F)c2)C[C@@]12CCN(CC(=O)N(C)C)C2=O,19.8
3,Cc1ccsc1C(=O)N1C[C@@H](C(=O)O)[C@H](C(C)C)C1,24.4
4,COc1cc2c(c(OC)c1OC)CCN(CCn1nc(C)cc1C)CC2,36.3
5,FC(F)(F)c1n[nH]c2c1CN(CCc1ccccn1)CC2,50
6,CC(C(=O)NCCc1ccc2c(c1)OCCO2)n1cncn1 (configuration not stated),35.4
7,CN1CCCN(C(=O)NCCOc2ccc3c(c2)OCO3)CC1,33.3
8,O=S1(=O)NC2(CCCN(Cc3ccc(Cl)cc3)C2)COc2ccccc21 (configuration not stated),27.5
9,COCCCS(=O)(=O)N(Cc1cccc(C)c1)Cc1ccccn1,4.13
10,O=C1CSC(c2ccc(O)cc2)c2c(n(C3CCOCC3)[nH]c2=O)N1 (configuration not stated),60.1
11,O=C1COC2(CCN(C(=O)c3ccco3)CC2)CN1Cc1cccnc1,43.2
12,CC(C)COCC(NC(=O)c1ccncc1)c1ccco1 (configuration not stated),28.8
13,Cc1ccc(C(=O)N2CCc3ncnc(-c4cnn(C)c4)c3CC2)cn1,-64.6
14,CC(C)C(=O)N1CCC2(CCN2CC2CC2)C1 (configuration not stated),8.85
15,COc1nn(C)cc1C(=O)N1CCC(C)CC1,49.9
16,CCN(CC(=O)Nc1cc(Cl)ccc1C)C(=O)c1cnccn1,-25.9
17,O=C(O)Cn1ccc2c(Cl)cccc21,19.3
18,O=C(N[C@@H]1CCN(Cc2cccc3nonc23)C[C@H]1O)c1cccnc1,12.9
19,COC(=O)NCC(=O)N1CCCC1c1nc(-c2ccccc2F)c[nH]1 (configuration not stated),60.3
20,COc1ccccc1CN(Cc1cccc(C)c1)C(=O)[C@@H](N)CC(=O)O,11.8
